This is an account of results in PubChem BioAssay (NCI).

A short description of assay [1]: NCI Yeast Anticancer Drug Screen. Data for the rad50 strain (AID 155).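 Also: 0% = growth of vehicle-only cultures of the same strain.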 The note with it: S. cerevisiae rad50 strain growth inhibition, stronger effect = higher value. An outline of the steps:
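Inhibition values express reduced yeast growth in compound-treated cultures relative to vehicle-treated controls.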

The nature of assay [2]: NCI Yeast Anticancer Drug Screen. Data for the mec2-1 strain (AID 157). Particulars: S. cerevisiae mec2-1 strain, stronger effect = higher value. The method, boiled down: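 Readout is yeast growth inhibition, normalised to vehicle-treated controls, in the mec2-1 strain exposed to compound.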
Assay [3] can be described thus: NCI Yeast Anticancer Drug Screen. Data for the sgs1 mgt1 strain (AID 161).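 Also: 0% = growth of cultures given vehicle only.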 The note with it: S. cerevisiae sgs1 mgt1 strain, stronger effect = higher value. The method, boiled down: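 Growth of a repair-deficient yeast mutant was monitored after compound treatment and expressed as inhibition relative to vehicle-treated cultures.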
The nature of assay [4]: NCI Yeast Anticancer Drug Screen. Data for the cln2 rad14 strain (AID 165).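 Also: 0% = growth equal to vehicle treated cultures.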 The note with it: S. cerevisiae cln2 rad14 strain, stronger effect = higher value. The method, boiled down: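 Relative to vehicle controls, growth inhibition of compound-treated cln2 rad14 yeast was recorded.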
Assay [5] is described as follows: NCI Yeast Anticancer Drug Screen. Data for the bub3 strain (AID 167). The note with it: S. cerevisiae bub3 mutant strain, stronger effect = higher value. An outline of the steps: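 Steps: expose the mutant yeast strain to compound; grow alongside vehicle-treated cultures; measure growth; express inhibition against the vehicle cultures.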
A short description of assay [6]: NCI Yeast Anticancer Drug Screen. Data for the mlh1 rad18 strain (AID 175). The note with it: S. cerevisiae mlh1 rad18 strain growth inhibition, stronger effect = higher value. An outline of the steps:
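Test agents were incubated with a yeast strain of defined genotype (DNA damage repair defect). Inhibition of growth was derived by comparison with vehicle-exposed cultures.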

Where [7] appears, read: at 5.0 µM (retest, dose inferred, filed as 0.5).
Where [8] appears, read: at 50.0 µM (retest, dose inferred, filed as 5.0).

This is part of a sample that, as a whole, favours compounds with a hit. Of some 79,000 tested, about 15% had one in any assay. Unmarked numbers belong to inactive results. The source made the active and inactive calls. Rule as the data show it: active = growth inhibition above about 70%; inactive = the rest.

On to `O=C(/C=C/c1ccc(O)cc1)c1cc(Cl)ccc1O`, for which the growth inhibition in assay [1] (setting [7]) was 10%; in assay [1] (setting [8]), 96% (active); in assay [1] (at 50.0 µM), 95.7% (active); in assay [2] (setting [7]) it was 6%; in assay [2] (setting [8]), 97% (active); in assay [2] (at 50.0 µM) it was 95.7% (active). The growth inhibition in assay [3] (setting [7]) is 36%; in assay [3] (setting [8]), 97% (active); in assay [3] (at 50.0 µM) it was 92.4% (active); in assay [4] (setting [7]), -4%; in assay [4] (setting [8]), 97% (active); in assay [4] (at 50.0 µM), 94.2% (active). The growth inhibition in assay [5] (setting [7]) was 4%; in assay [5] (setting [8]), 97% (active); in assay [5] (at 50.0 µM), 96.5% (active); in assay [6] (setting [7]), 7%; in assay [6] (setting [8]), 96% (active); in assay [6] (at 50.0 µM), 93.3% (active).

For `CN(NC(=O)/C(=C\c1ccco1)NC(=O)c1ccccc1)c1cn[nH]c(=O)c1Cl`, the growth inhibition in assay [1] (setting [7]) is 9%; in assay [1] (setting [8]) it was 36%; in assay [1] (at 50.0 µM) it was 86.2% (active); in assay [2] (setting [7]), -9%; in assay [2] (setting [8]), 13%; in assay [2] (at 50.0 µM), 83.4% (active). Moreover, the growth inhibition in assay [3] (setting [7]) is -2%; in assay [3] (setting [8]), 6%; in assay [3] (at 50.0 µM) it was 87.8% (active); in assay [4] (setting [7]), 7%; in assay [4] (setting [8]), 13%; in assay [4] (at 50.0 µM) it was 62.7%. The growth inhibition in assay [5] (setting [7]) is -10%; in assay [5] (setting [8]), 27%; in assay [5] (at 50.0 µM), 90.6% (active); in assay [6] (setting [7]) it was -6%; in assay [6] (setting [8]), 47%; in assay [6] (at 50.0 µM), 93.5% (active).

Take `C=C(Br)CN(CC)CC`: the growth inhibition in assay [1] (setting [7]) is -151%; in assay [1] (setting [8]) it was -185%; in assay [1] (at 50.0 µM), -16.6%; in assay [2] (setting [7]), -48%; in assay [2] (setting [8]), -54%; in assay [2] (at 50.0 µM) it was -15.7%. Moreover, the growth inhibition in assay [3] (setting [7]) is -64%; in assay [3] (setting [8]), -67%; in assay [3] (at 50.0 µM), -5.55%; in assay [4] (setting [7]), -51%; in assay [4] (setting [8]), -63%; in assay [4] (at 50.0 µM), 11.7%. Besides, the growth inhibition is -69% in assay [5] (setting [7]); -72% in assay [5] (setting [8]); -0.5% in assay [5] (at 50.0 µM); -130% in assay [6] (setting [7]); -170% in assay [6] (setting [8]); -3.5% in assay [6] (at 50.0 µM).

In the case of `CC(C)Nc1nc(NC(C)C)c2cnn(-c3ccccc3)c2n1`, the growth inhibition is 0% in assay [1] (setting [7]); 55% in assay [1] (setting [8]); 96.7% (active) in assay [1] (at 50.0 µM); 1% in assay [2] (setting [7]); 69% in assay [2] (setting [8]); 83.9% (active) in assay [2] (at 50.0 µM). The growth inhibition was 2% in assay [3] (setting [7]); 95% (active) in assay [3] (setting [8]); 98.5% (active) in assay [3] (at 50.0 µM); -10% in assay [4] (setting [7]); 24% in assay [4] (setting [8]); 88.3% (active) in assay [4] (at 50.0 µM). For the same molecule, the growth inhibition in assay [5] (setting [7]) is 1%; in assay [5] (setting [8]) it was 68%; in assay [5] (at 50.0 µM) it was 81.7% (active); in assay [6] (setting [7]), 3%; in assay [6] (setting [8]), 74% (active); in assay [6] (at 50.0 µM) it was 95.5% (active).

Regarding `COC(=O)CCC(=O)c1ccc2c(c1)CC1(Cc3ccccc3C1)C2`, the growth inhibition was 20% in assay [1] (setting [7]); 29% in assay [1] (setting [8]); 14.4% in assay [1] (at 50.0 µM); 24% in assay [2] (setting [7]); 21% in assay [2] (setting [8]); 3.85% in assay [2] (at 50.0 µM). The growth inhibition in assay [3] (setting [7]) was 24%; in assay [3] (setting [8]), 46%; in assay [3] (at 50.0 µM), 15.3%; in assay [4] (setting [7]), 14%; in assay [4] (setting [8]) it was 8%; in assay [4] (at 50.0 µM) it was 17.6%. In addition, the growth inhibition is 25% in assay [5] (setting [7]); 44% in assay [5] (setting [8]); 41.4% in assay [5] (at 50.0 µM); 29% in assay [6] (setting [7]); 30% in assay [6] (setting [8]); 12.1% in assay [6] (at 50.0 µM).

Take `Clc1ccc(/C(=C/c2ccccc2)Cn2ccnc2)cc1`: the growth inhibition in assay [1] (setting [7]) was 88% (active); in assay [1] (setting [8]), 93% (active); in assay [1] (at 50.0 µM), 75.6% (active); in assay [2] (setting [7]), 64%; in assay [2] (setting [8]) it was 86% (active); in assay [2] (at 50.0 µM) it was 78.8% (active). The growth inhibition in assay [3] (setting [7]) is 86% (active); in assay [3] (setting [8]) it was 90% (active); in assay [3] (at 50.0 µM), 75% (active); in assay [4] (setting [7]), 85% (active); in assay [4] (setting [8]), 83% (active); in assay [4] (at 50.0 µM) it was 70.5% (active). The growth inhibition was 70% (active) in assay [5] (setting [7]); 93% (active) in assay [5] (setting [8]); 81% (active) in assay [5] (at 50.0 µM); 83% (active) in assay [6] (setting [7]); 90% (active) in assay [6] (setting [8]); 78.5% (active) in assay [6] (at 50.0 µM).

Turning to `CS(=O)(=O)c1nnnn1-c1ccccc1`, the growth inhibition in assay [1] (setting [7]) is -21%; in assay [1] (setting [8]), 93% (active); in assay [1] (at 50.0 µM) it was 99.2% (active); in assay [2] (setting [7]) it was -24%; in assay [2] (setting [8]), 97% (active); in assay [2] (at 50.0 µM) it was 99.5% (active). Further, the growth inhibition in assay [3] (setting [7]) was -18%; in assay [3] (setting [8]), 96% (active); in assay [3] (at 50.0 µM) it was 99% (active); in assay [4] (setting [7]) it was -49%; in assay [4] (setting [8]) it was 94% (active); in assay [4] (at 50.0 µM) it was 97.3% (active). Moreover, the growth inhibition in assay [5] (setting [7]) was -34%; in assay [5] (setting [8]) it was 95% (active); in assay [5] (at 50.0 µM), 99.4% (active); in assay [6] (setting [7]) it was -62%; in assay [6] (setting [8]) it was 96% (active); in assay [6] (at 50.0 µM), 99.5% (active).

As to `COC(=O)c1ccc([N+](=O)[O-])o1`, the growth inhibition in assay [1] (setting [7]) is 7%; in assay [1] (setting [8]), 42%; in assay [1] (at 50.0 µM), 70.7% (active); in assay [2] (setting [7]), 7%; in assay [2] (setting [8]), 38%; in assay [2] (at 50.0 µM) it was 46.4%. In addition, the growth inhibition in assay [3] (setting [7]) was 4%; in assay [3] (setting [8]), 26%; in assay [3] (at 50.0 µM) it was 76.8% (active); in assay [4] (setting [7]), -5%; in assay [4] (setting [8]), 5%; in assay [4] (at 50.0 µM) it was 23.2%. Moreover, the growth inhibition in assay [5] (setting [7]) was 0%; in assay [5] (setting [8]) it was 71% (active); in assay [5] (at 50.0 µM), 62.1%; in assay [6] (setting [7]), 13%; in assay [6] (setting [8]), 56%; in assay [6] (at 50.0 µM), 72.3% (active).

On to `CC(C)CCSc1ncnc2nc[nH]c12`, for which the growth inhibition in assay [1] (setting [7]) was 1%; in assay [1] (setting [8]), 6%; in assay [1] (at 50.0 µM) it was 48.1%; in assay [2] (setting [7]), -5%; in assay [2] (setting [8]), 3%; in assay [2] (at 50.0 µM), 53.5%. For the same molecule, the growth inhibition in assay [3] (setting [7]) is -1%; in assay [3] (setting [8]), 1%; in assay [3] (at 50.0 µM), 63%; in assay [4] (setting [7]), -4%; in assay [4] (setting [8]), 9%; in assay [4] (at 50.0 µM), 29.8%. The growth inhibition was -2% in assay [5] (setting [7]); 8% in assay [5] (setting [8]); 73.5% (active) in assay [5] (at 50.0 µM); -1% in assay [6] (setting [7]); 6% in assay [6] (setting [8]); 33.8% in assay [6] (at 50.0 µM).

As for `O=[N+]([O-])C(=C(Nc1ccccc1)Nc1ccccc1)/C(Cl)=C(\Cl)Br`, the growth inhibition in assay [1] (setting [7]) is -7%; in assay [1] (setting [8]), 99% (active); in assay [1] (at 50.0 µM), 98.7% (active); in assay [2] (setting [7]), 11%; in assay [2] (setting [8]), 99% (active); in assay [2] (at 50.0 µM), 99.5% (active). For the same molecule, the growth inhibition is 6% in assay [3] (setting [7]); 99% (active) in assay [3] (setting [8]); 99.3% (active) in assay [3] (at 50.0 µM); 22% in assay [4] (setting [7]); 99% (active) in assay [4] (setting [8]); 99.3% (active) in assay [4] (at 50.0 µM). The growth inhibition was -11% in assay [5] (setting [7]); 99% (active) in assay [5] (setting [8]); 99.2% (active) in assay [5] (at 50.0 µM); 32% in assay [6] (setting [7]); 99% (active) in assay [6] (setting [8]); 99.2% (active) in assay [6] (at 50.0 µM).
